# Inconclusive results are not listed. Entries that show only a call come without a potency. Unmarked numbers belong to inactive results. Active and inactive are the calls of the source. Calls follow the shape of the dose curve; as a rule, active = well fitted cell-killing curve with a large enough effect in the repeat runs; inconclusive = weak or mixed curves, or effect the other way; inactive = flat fitted curve, though single readings scatter.
# Columns and labels:
# [1] = cAMP Responsive Elements (CRE) small molecule antagonists, cell-based qHTS assay: qHTS cell viability counter screen (AID 2060913); also: nearly all actives have a fitted effect of over 40% in size
# Method in brief: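 CRE-bla HEK293T cells were seeded in assay medium with 10% dialyzed FBS, incubated 18 hrs at 37 C, then exposed to compounds plus 0.25 uM final NKH477 for 3 hrs. Viability was read by CellTiter-Glo luminescence after 30 min, in the same wells.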
# [2] = cAMP Responsive Elements (CRE) small molecule agonists, cell-based qHTS assay: qHTS cell viability counter screen (AID 2060914);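 also: viability read after 3 h of compound exposure; nearly all actives have a fitted effect of over 50% in size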
# Method in brief: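 CRE-bla HEK293T cells in 10% dialyzed FBS medium were exposed to compounds for 3 h at 37C after 18 h plating. CellTiter-Glo was then added in the same wells, and luminescence was read after 30 min at room temperature.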
Compound,Potency [1],Potency [2],"viability change, negative = cytotoxic [1]","activity change, negative = cytotoxicity [2]"
COc1cc(C(=S)N2CCOCC2)ccc1O,inactive,inactive,–,–
CCC(N)(CO)CO,inactive,inactive,–,–
Nc1ccc(C(=O)Nc2ccccc2N)cc1,inactive,inactive,–,–
CCOC(=N)CC(=O)OCC,inactive,inactive,–,–
CCCCNc1ccc(NCCCC)c2c1C(=O)c1ccccc1C2=O,–,–,6.2% [at 18.9 µM],-7.45% [at 18.9 µM]
CCCCCCCC/C=C\CCCCCCCC(=O)N(CCO)CCO,inactive,inactive,–,–
COc1ccc(S(=O)(=O)Nc2nnc(CC(C)C)s2)cc1,inactive,inactive,–,–
CC1=CP(=O)(c2ccccc2)CC1 (stereo not given),inactive,inactive,–,–
CCN(CC)CCNC(=O)c1cc(Cl)c(N)cc1OC,inactive,inactive,–,–
Nc1ccncc1N,inactive,inactive,–,–
CC(=O)[C@@]1(O)CC[C@H]2[C@@H]3CCC4=CC(=O)CC[C@]4(C)[C@H]3CC[C@@]21C,inactive,inactive,–,–
CCCCC(CC)COC(C)=O (stereo not given),inactive,inactive,–,–
C#CC(O)C(CC)CCCC (stereo not given),inactive,inactive,–,–
Cc1cc(O)c(C)c(C)c1O,inactive,inactive,–,–
CN(C)c1ccc(/C=C/c2ccc([N+](=O)[O-])cc2)cc1,–,–,10.9% [at 8.39 µM],5.22% [at 8.39 µM]
Cc1ccc(C=O)s1,inactive,inactive,–,–
CC(=O)CC(=O)c1ccccc1,inactive,inactive,–,–
O=Cc1ccccc1C=O,inactive,inactive,–,–
O=C1NC(=O)[C@@H]2CC=CC[C@H]12,inactive,inactive,–,–
O=Nc1ccc(Nc2ccccc2)cc1,inactive,inactive,–,–

# — PubChem BioAssay (Tox21)
